Screening data deposited in PubChem by National Center for Advancing Translational Sciences (NCATS).
MBNL1 CUG block – inhibitors of human MBNL1 binding to CUG repeat RNA. Q9NR56. TR-FRET MBNL1-His/biotin-(CUG)12 binding, 665/545 ratio. Potency, µM (highest dose often 57.5 µM), without a hit: top-dose activity change, negative = inhibition, hits mostly inhibitors. 0.036% of 280,000 active. AID 2675; active = well fitted inhibition curve with a large enough effect in the signal ratio, with a control signal flat, not every such curve was filed as active; inconclusive = small, poorly fitted or top-dose-only effect, or effect the other way, or a change in a side signal; inactive = no such curve, though single readings can be large or run the other way; the % refers to the signal ratio; note: potency is the fitted concentration of half-maximal effect; % is set by controls: 0 for no effect and ±100 for the full control effect
Target sequence (Q9NR56 whole entry, looked up): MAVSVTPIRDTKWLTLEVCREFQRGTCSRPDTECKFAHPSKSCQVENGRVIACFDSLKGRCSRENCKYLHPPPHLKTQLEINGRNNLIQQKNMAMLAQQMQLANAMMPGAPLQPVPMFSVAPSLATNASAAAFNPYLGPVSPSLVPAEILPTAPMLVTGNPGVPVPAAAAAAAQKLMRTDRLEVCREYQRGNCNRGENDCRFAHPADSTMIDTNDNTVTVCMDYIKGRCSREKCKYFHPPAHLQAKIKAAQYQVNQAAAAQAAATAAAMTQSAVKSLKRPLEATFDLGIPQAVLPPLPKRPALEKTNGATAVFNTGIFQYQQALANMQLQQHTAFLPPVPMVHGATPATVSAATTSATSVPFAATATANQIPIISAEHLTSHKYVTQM
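His-tagged MBNL1 binding to biotinylated (CUG)12 RNA was measured by TR-FRET using terbium anti-His antibody (0.055 ng/ul final) and streptavidin-XL665 (5 nM final). Compounds were titrated 92 nM to 58 uM; 60 min at room temperature.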
ClpP mod – qHTS Assay for Activators of ClpP | Potency, µM (doses to about 57.5 µM), for inactives: top-dose activity change, negative = active | 1.9% of 340,000 active | AID 651965, 2013 | purified B. subtilis ClpP, FRET peptide cleavage, 20 min; active = well fitted falling curve with a large enough effect; inconclusive = small, poorly fitted or top-dose-only effect; inactive = no such curve, though single readings can be large or run the other way; note: potency is the fitted concentration of half-maximal effect; the source files actives as falling curves though it sought activators and does not explain the sign; nearly all actives have a fitted effect of over 65% in size
Target sequence (P80244 whole entry, looked up): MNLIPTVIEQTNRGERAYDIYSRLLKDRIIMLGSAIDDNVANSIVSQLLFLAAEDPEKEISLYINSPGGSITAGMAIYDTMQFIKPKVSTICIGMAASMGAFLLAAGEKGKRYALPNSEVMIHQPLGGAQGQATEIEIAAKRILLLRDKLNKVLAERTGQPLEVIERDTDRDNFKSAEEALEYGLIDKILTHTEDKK
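ClpP 10 microg/mL final, pH 8 Tris/KCl buffer with BSA, glycerol, Tween-20; compound pinned in; FRET-FV substrate; RT 20 min; Ex320/Em430; ΔFRET vs ADEP 5.8 microM, DMSO, no enzyme.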
GRP78 ERSR act – inducers of ER stress response in human glioma cells; 0.02% of 420,000 active; U87-MG GRP78 promoter luciferase reporter, 16 h; Potency, µM, without a hit: at the top dose activation, actives largely listed as activators; note: potency is the fitted concentration of half-maximal effect; series mostly up to about 76 µM; % of control where 0% means no effect; nearly all actives have a fitted effect of over 35% in size
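Stably transfected U87-MG human glioma cells carrying a GRP78-based luminescent sensor were seeded at 1000 cells/well, pin-dosed with compounds and incubated 16 h. Luciferase reagent was then added, and end-point luminescence was read after 10 min at room temperature.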
Mito fusion act – blocks mitochondrial division or promotes mitochondrial fusion | S. cerevisiae fusion-defective mutant growth rescue, CellTiterGlo 48 h | Potency, µM (titrated, usually from 46.1 µM), for the others: at the top dose growth rescue (activation), hits mostly activators | 0.23% of 320,000 active; note: potency is the fitted concentration of half-maximal effect; % of control where 0% means no effect; nearly all actives have a fitted effect of over 45% in size
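Read-out: ATP-based luminescence (CellTiterGlo, 10 min ambient) reporting growth of fusion-defective ts yeast after 48 hours at 37C on glycerol/ethanol YPEG medium in the presence of compound.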
AT treatment – candidate therapy for ataxia-telangiectasia; F2112 A-T fibroblasts, KAP-1 phosphorylation AlphaLISA; neocarzinostatin DNA damage 30 min before lysis; Potency, µM (highest dose often 57.5 µM), inactives show top-dose activation, most hits filed as activators; 0.19% of 320,000 active; note: potency is the fitted concentration of half-maximal effect; % of control where 0% means no effect; nearly all actives have a fitted effect of over 45% in size
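hTERT-immortalized A-T patient fibroblasts (F2112), 500 cells/well in OPTI-MEM, 1% FBS, got compounds for 60 min, then NCS for 30 min at 37C. Lysates were then assayed for phospho-KAP-1 by AlphaLISA (anti-pKAP1 donor, anti-KAP1 acceptor beads), 6 hr at 25C.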
TCR act – T cell receptor activation | primary human leukocytes, anti-CD3, IL-2 HTRF, 48 h | Potency, µM (highest dose often 9.22 µM), inactives show top-dose activation of IL-2 secretion, most hits filed as activators | 330,000 tested, under 10 active; note: % of control where 0% means no effect
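Primary human leukocytes receive a-CD3 beads and test compound and are incubated 48 hr. Secreted IL-2 is then assayed by HTRF, measuring 665nm acceptor emission after 320nm excitation of the europium donor.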
Active calls of the source: *; u = inconclusive; x = not tested or not shown; [ ] = dose if it differs, or a comment. The list is not random: actives were taken first. Their share in the collection is about 1.8%. Unless noted, calls come from the whole dose curve; as a rule, active = well fitted curve in the direction sought with a large enough effect; inconclusive = small, poorly fitted or top-dose-only effect, or another doubt; inactive = no such curve, though single readings can be large; an effect the other way counts as inactive or inconclusive.

SMILES | MBNL1 CUG block | ClpP mod | GRP78 ERSR act | Mito fusion act | AT treatment | TCR act
COC(=O)CCc1c(C)c(C(=O)c2cc(OC)c(OC)c(OC)c2)c2ccccn12 | u | -2% | u | 0% | 3.5µM* | -2%
Cc1cc(=O)c2cc(C(=O)c3ccccc3)ccc2[nH]1 | 4% | -3% | -4% | -6% | -10% | 2%
Cc1cccc(N2CCN(C(=O)Cn3c(-c4cccs4)cc4ccccc43)CC2)c1C | x | 16µM* | -4% | x | x | x
CN(C)c1ccc(Cn2ccc3ccccc32)cc1 | x | -11% | 9% | x | x | x
Cc1cccc(N2CCN(c3nc4ccccc4c(=O)n3-c3ccc(Cl)cc3)CC2)c1C | x | 18µM* | -2% | x | x | x
CCOc1ccc(S(=O)(=O)NCC2CCCO2)c2ccccc12 (configuration not stated) | -6% | -3% | -5% | 1% | 5% | 3%
CCOC(=O)/C(=N\Nc1cc(Cl)ccc1Cl)N1CC(C)OC(C)C1 (configuration not stated) | 2% | -1% | -3% | 0% | -18% | -1%
Cc1ccc(Cn2cnc3c(cnn3C(C)(C)C)c2=O)cc1F | x | x | -2% | x | x | x
COc1ccc(F)c(CN2CCC3(CCC(CNC(=O)c4cc(C)nn4C)O3)CC2)c1 (configuration not stated) | x | x | 0% | x | x | x
Cc1cc(C)nc(Sc2ccc(/C=C(\C#N)C(N)=O)o2)n1 | u | 28µM* | -2% | -7% | 5% | 2%[46.1 µM]
CC(=O)Nc1ccc(-c2nc3ccccc3c(=O)o2)cc1 | 0% | x | 0% | 5% | 14% | 10%
CCCC[C@H]1C2=C3[C@@H](CC(C(=O)OC)=C[C@@H](C(=O)OC)[C@H]3C(C)(C)C2=O)n2c(=O)n(C)c(=O)n21 | x | x | -5% | x | x | x
N#Cc1nc(Cc2ccccc2)oc1NCc1cccnc1 | -5% | 28µM* | 3% | 0% | 6% | -2%[46.1 µM]
C=CCOC(=O)Nc1c(C(=O)OC)[nH]c2ccc(Cl)cc12 | -7% | 32µM* | 0% | -1% | u | 22%
Cc1cc(C(F)(F)F)c2c(C)nn(CCc3nn[nH]n3)c2n1 | -5% | 18µM* | -3% | 1% | 5% | -5%
CN(C)C1CCc2[nH]c3ccc(NC(=O)c4ccc(F)cc4)cc3c2C1 (configuration not stated) | x | x | -2% | x | x | x
Cc1c(C(=O)NCCCc2ccncc2)cnn1-c1ncc2c(n1)-c1ccccc1CC2 | x | x | -1% | x | x | x
CCOC(=O)c1ccc(NC(=O)C(=O)NCC2CCCO2)cc1 (configuration not stated) | 1% | 32µM* | 1% | 2% | 0% | 11%
COc1ccccc1N1CCN(C(=O)c2cc3c(s2)-c2ccccc2OC3)CC1 | 12% | 14µM* | -3% | 6% | 1% | 3%
CCn1c(-c2ccco2)n[nH]c1=S | 4% | u | -5% | -8% | -8% | 1%
CCCCCCCCCC[n+]1ccc(/C=C/c2c(C)[nH]c3ccccc23)cc1 | x | 0% | -12% | x | x | x
O=C1NC(=O)/C(=C/c2ccc3nccnc3c2)S1 | x | x | -8% | 9.2µM* | x | x
O=C(COc1ccc2ccccc2c1)Nc1ccc(Cc2ccncc2)cc1 | -6% | 0% | -3% | 2% | -1% | 5%
Cc1onc(-c2ccccc2)c1C(=O)N/N=C/c1ccc([N+](=O)[O-])s1 | u | -4% | -7% | 11µM* | 6% | -1%[46.1 µM]
N#Cc1nc(-c2cccc3ccccc23)oc1NCCN1CCOCC1 | u | 6.3µM* | 4% | 2% | 10% | x
SMILES | MBNL1 CUG block | ClpP mod | GRP78 ERSR act | Mito fusion act | AT treatment | TCR act
CC(C)c1nnc(NC(=O)CCC(=O)N2CCN(c3ccccn3)CC2)s1 | 5% | u | 0% | -2% | -3% | -4%
Cc1cc(=O)oc2c(C)c(OCC(=O)N(C)C)ccc12 | 2% | 16µM* | 1% | 0% | 4% | -2%
COC(=O)c1cc2c(ccn2-c2ccc(F)cc2)n1Cc1cccc(OC)c1 | 1% | 28µM* | -6% | 7% | 8% | 2%[46.1 µM]
COC(=O)c1ccc(C(=O)OC)c(NC(=O)COC(=O)C2CCC(C(C)(C)C)CC2)c1 (configuration not stated) | 3% | 28µM* | -4% | 2% | -6% | 2%
Cc1ccccc1CNC(=O)c1ccccc1N | 0% | 10µM* | -3% | 0% | 0% | 5%
CCc1ccc2oc(-c3cc(NC(=O)c4cc(OC)c(OC)c(OC)c4)ccc3O)nc2c1 | x | 1% | 3% | x | x | x
Cc1cc(C)c(NC(=O)c2sc3nc4c(cc3c2N)C(=O)CC(C)(C)C4)c(C)c1 | 5%[11.5 µM] | 2% | -3% | 13µM* | -2% | 1%[46.1 µM]
Cc1ccc(-c2nnn3c2nc(NCCc2ccc(S(N)(=O)=O)cc2)c2ccccc23)cc1 | x | 1% | -4% | -2% | 6% | -1%[46.1 µM]
COc1cc(C=O)ccc1OCc1ccccc1Br | -12% | -1% | 1% | 22% | 7% | 13%
Cc1cc(Cl)ccc1OCC(=O)N1CCOc2ccc(CN3C[C@@H](C)O[C@@H](C)C3)cc2C1 | x | x | -3% | x | x | x
CCOC(=O)c1c(NC(=O)CSc2ccccc2C(=O)O)sc(C)c1C | -25% | 16µM* | -5% | -1% | 8%[11.5 µM] | 13%
CCn1nnnc1Sc1nc(C)nc2scc(-c3ccccc3)c12 | x | -2% | -1% | x | x | x
CC1(C)CC(=O)C2=C(C1)c1c(ccc3ccccc13)NC2c1ccco1 (configuration not stated) | 8% | 25µM* | 13% | 21% | 11% | x
OC[C@H]1NC[C@@H](O)[C@@H](O)[C@@H]1O | x | x | 1% | x | x | x
COc1cc2c(cc1OC)C(C)N(C(=O)c1cc3c(s1)-c1ccccc1OC3)CC2 (configuration not stated) | 82% | 4% | -7% | 20µM* | 16% | 4%
